What was measured:
Conditions in all cases: concentration: 1 μM,replicates: in singlicate; n = 1
MTOR = test system: MTOR
MUSK = test system: MUSK
MYLK2 = test system: MYLK2
MYLK4 = test system: MYLK4
MYLK = test system: MYLK
MYO3A = test system: MYO3A
MYO3B = test system: MYO3B
NDR1 = test system: T1, NDR1
T1 construct: gene STK38

NDR2 = test system: NDR2
NEK10 = test system: NEK10
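Also: KINOMEscan kinase panel screen.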

c1ccc(Oc2ccc(Nc3ccnc4ccc(-c5ccccn5)cc34)cc2)cc1 [GW407034]
%Inh (MTOR): 15% | %Inh (MUSK): 15% | %Inh (MYLK2): 12% | %Inh (MYLK4): 4% | %Inh (MYLK): 14% | %Inh (MYO3A): 10% | %Inh (MYO3B): 0% | %Inh (NDR1): 0% | %Inh (NDR2): 0% | %Inh (NEK10): 2%

NC(=O)Nc1sc(-c2ccc(F)cc2)cc1C(N)=O [GW789449]
%Inh (MTOR): 23% | %Inh (MUSK): 0% | %Inh (MYLK2): 11% | %Inh (MYLK4): 97.8% | %Inh (MYLK): 10% | %Inh (MYO3A): 0% | %Inh (MYO3B): 0% | %Inh (NDR1): 3% | %Inh (NDR2): 7% | %Inh (NEK10): 3%

CN(c1ccc2c(c1)nc(NCc1ccc(F)cc1)n2C)c1ccnc(Nc2ccc(CS(C)(=O)=O)cc2)n1.Cl [GW813244]
%Inh (MTOR): 0% | %Inh (MUSK): 51% | %Inh (MYLK2): 0% | %Inh (MYLK4): 13% | %Inh (MYLK): 1% | %Inh (MYO3A): 0% | %Inh (MYO3B): 45% | %Inh (NDR1): 31% | %Inh (NDR2): 0% | %Inh (NEK10): 10%

Cc1ccc(C(=O)Nc2ccc(Oc3ccc4nc(NC(=O)C5CC5)cn4c3)c(F)c2)c(=O)n1-c1ccccc1
%Inh (MTOR): 0% | %Inh (MUSK): 99.8% | %Inh (MYLK2): 0% | %Inh (MYLK4): 0% | %Inh (MYLK): 15% | %Inh (MYO3A): 0% | %Inh (MYO3B): 4% | %Inh (NDR1): 8% | %Inh (NDR2): 0% | %Inh (NEK10): 0%

CC(C(=O)NC1CCN(c2ccnc(Nc3ccc(F)cc3)n2)C1)c1ccc(Cl)cc1 (centres unmarked) [GSK1379713]
%Inh (MTOR): 17% | %Inh (MUSK): 6% | %Inh (MYLK2): 3% | %Inh (MYLK4): 0% | %Inh (MYLK): 0% | %Inh (MYO3A): 0% | %Inh (MYO3B): 0% | %Inh (NDR1): 15% | %Inh (NDR2): 0% | %Inh (NEK10): 0%

COc1cccc(OC)c1C(=O)Nc1cccc(-c2nn3ccccc3c2-c2ccnc(Nc3cccc(F)c3)n2)c1 [GSK361065]
%Inh (MTOR): 0% | %Inh (MUSK): 3% | %Inh (MYLK2): 0% | %Inh (MYLK4): 0% | %Inh (MYLK): 87% | %Inh (MYO3A): 28% | %Inh (MYO3B): 13% | %Inh (NDR1): 17% | %Inh (NDR2): 13% | %Inh (NEK10): 0%

Cn1ccc2ncnc(Oc3ccc(NC(=O)Nc4cncc(C(F)(F)F)c4)c(Cl)c3)c21
%Inh (MTOR): 7% | %Inh (MUSK): 95% | %Inh (MYLK2): 0% | %Inh (MYLK4): 0% | %Inh (MYLK): 0% | %Inh (MYO3A): 0% | %Inh (MYO3B): 0% | %Inh (NDR1): 0% | %Inh (NDR2): 0% | %Inh (NEK10): 11%

Cn1ccc2ncnc(Oc3ccc(NC(=O)Nc4ccnc(C(F)(F)F)c4)c(Cl)c3)c21
%Inh (MTOR): 25% | %Inh (MUSK): 42% | %Inh (MYLK2): 0% | %Inh (MYLK4): 0% | %Inh (MYLK): 0% | %Inh (MYO3A): 0% | %Inh (MYO3B): 0% | %Inh (NDR1): 0% | %Inh (NDR2): 2% | %Inh (NEK10): 0%

C[C@@H](Oc1cc(-n2cnc3cc(-c4cnn(C)c4)ccc32)sc1C(N)=O)c1ccccc1Cl [GSK580432]
%Inh (MTOR): 14% | %Inh (MUSK): 64% | %Inh (MYLK2): 65% | %Inh (MYLK4): 22% | %Inh (MYLK): 17% | %Inh (MYO3A): 17% | %Inh (MYO3B): 0% | %Inh (NDR1): 15% | %Inh (NDR2): 0% | %Inh (NEK10): 30%

COc1cc2nccc(Nc3ccc(Oc4ccccc4)cc3)c2cc1OC.Cl [GI261656]
%Inh (MTOR): 10% | %Inh (MUSK): 0% | %Inh (MYLK2): 0% | %Inh (MYLK4): 0% | %Inh (MYLK): 7% | %Inh (MYO3A): 6% | %Inh (MYO3B): 0% | %Inh (NDR1): 0% | %Inh (NDR2): 29% | %Inh (NEK10): 18%

Nc1nccc(-c2ccc3c(N)n[nH]c3c2)n1 [GSK1034945]
%Inh (MTOR): 0% | %Inh (MUSK): 9% | %Inh (MYLK2): 85% | %Inh (MYLK4): 83% | %Inh (MYLK): 21% | %Inh (MYO3A): 8% | %Inh (MYO3B): 0% | %Inh (NDR1): 0% | %Inh (NDR2): 0% | %Inh (NEK10): 0%

COc1cc2c(Nc3ccc(NC(=O)c4ccccc4)cc3)ncnc2cc1OCCCN1CCOCC1 [GSK301329]
%Inh (MTOR): 15% | %Inh (MUSK): 13% | %Inh (MYLK2): 0% | %Inh (MYLK4): 0% | %Inh (MYLK): 2% | %Inh (MYO3A): 0% | %Inh (MYO3B): 0% | %Inh (NDR1): 5% | %Inh (NDR2): 0% | %Inh (NEK10): 3%

CS(=O)(=O)c1cccc(CNc2nc(Nc3ccc4c(c3)[C@@H]3C[C@@H]4CNC3=O)ncc2C(F)(F)F)c1
%Inh (MTOR): 12% | %Inh (MUSK): 26% | %Inh (MYLK2): 12% | %Inh (MYLK4): 0% | %Inh (MYLK): 12% | %Inh (MYO3A): 13% | %Inh (MYO3B): 54% | %Inh (NDR1): 85% | %Inh (NDR2): 6% | %Inh (NEK10): 0%

CN1CCN(CCNc2nc3cc(Oc4ccc(NC(=O)Nc5cc(C(F)(F)F)ccc5F)cc4)ccc3[nH]2)CC1.Cl.Cl [GW768504]
%Inh (MTOR): 0% | %Inh (MUSK): 97.3% | %Inh (MYLK2): 6% | %Inh (MYLK4): 0% | %Inh (MYLK): 0% | %Inh (MYO3A): 0% | %Inh (MYO3B): 20% | %Inh (NDR1): 51% | %Inh (NDR2): 7% | %Inh (NEK10): 0%

COC(=O)c1cccc(NC(=O)NC2CCN(c3ccnc(Nc4cc(OC)c(OC)c(OC)c4)n3)C2)c1 (centres unmarked) [GSK1379767]
%Inh (MTOR): 26% | %Inh (MUSK): 5% | %Inh (MYLK2): 25% | %Inh (MYLK4): 14% | %Inh (MYLK): 11% | %Inh (MYO3A): 43% | %Inh (MYO3B): 0% | %Inh (NDR1): 18% | %Inh (NDR2): 38% | %Inh (NEK10): 3%

Cc1ccn2nc(-c3ccc(F)cc3)c(-c3ccncc3)c2c1.Cl [GW457859]
%Inh (MTOR): 8% | %Inh (MUSK): 0% | %Inh (MYLK2): 23% | %Inh (MYLK4): 0% | %Inh (MYLK): 26% | %Inh (MYO3A): 48% | %Inh (MYO3B): 0% | %Inh (NDR1): 13% | %Inh (NDR2): 40% | %Inh (NEK10): 0%

O=C(Nc1ccccc1)c1cccc(Oc2ccc3nccn3n2)c1
%Inh (MTOR): 14% | %Inh (MUSK): 73% | %Inh (MYLK2): 0% | %Inh (MYLK4): 0% | %Inh (MYLK): 0% | %Inh (MYO3A): 0% | %Inh (MYO3B): 0% | %Inh (NDR1): 0% | %Inh (NDR2): 22% | %Inh (NEK10): 0%
